Source: PubChem (several laboratories)
Mdm2 MdmX PPI – human Mdm2/MdmX binding inhibition; inhibition, % at 8 µM; SaOS-2 split-luciferase Mdm2/MdmX complementation, luminescence; 3% of 330,000 active; AID 485346; O15151+Q00987;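 active = inhibition of at least 50% at 8 µM in the primary screen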
CSC inhib – cancer stem cell inhibition; cancer stem cell-like cells viability, luminescence; inhibition, % at 7.5 µM; 1.1% of 300,000 active; in the data active = inhibition above about 75%; inconclusive = no clear call, values can overlap the other calls; tested in HMLE shEcad cells
aSyn 5UTR inh – MLPCN primary screen, SNCA 5' untranslated region; alpha-synuclein 5'UTR reporter, inhibitor activity; inhibition, % (tested at 7.5 µM); 0.82% of 300,000 active; AID 1813; in the data active = inhibition above about 60%; inconclusive = no clear call, values can overlap the other calls;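 also: H4 neuroglioblastoma cells stably carrying SNCA 5'UTR luciferase fusion; 0% = DMSO wells and 100% = positive control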
A1 inh – inhibitors of the anti-apoptotic protein A1, read as caspase activation; 0.066% of 330,000 active; MEF A1-2A-BIM cells, Caspase-Glo 3/7 luminescence, 3 h; percent of clofoctol response, vehicle zero; AID 2462; caspase activation, % (test concentration not listed);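 active = over half of replicate activation scores above 10%, or exactly half above 10 with the replicate mean above 10; inconclusive = replicate mean below 10 yet half the replicates above 10; inactive = over half of replicates below 10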
Beta apoptosis – beta cell apoptosis inhibition; INS-1E cytokine-induced death, ATP luminescence, 48 h; percent of positive-control rescue, neutral wells zero; protection from apoptosis, % (no concentration beside the values); 0.8% of 300,000 active; AID 435005;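 active = Every replicate reaches about 75%, or at least half do and their mean reaches it too, limit read from the data; inconclusive = At least half of replicates reach the limit but their mean does not; inactive = Under half of replicates reach the limit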;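 also: 0% = cytokine-treated negative control wells and 100% = positive control rescue; higher means more ATP so stronger rescue from cytokine killing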
An asterisk follows results filed as active; ? = inconclusive; . = no result given. This is a sample that favours compounds with a hit; in the whole collection about 4.1% have one here.

SMILES	Mdm2 MdmX PPI	CSC inhib	aSyn 5UTR inh	A1 inh	Beta apoptosis
CN(C)CCNc1nc2sc3c(c2c(=O)n1-c1ccccc1)CCCCC3	10	75*	-7	0	-9
CN1C=CC(=C2C(=O)c3ccccc3C2=O)C=C1	-16	.	14	.	.
CCC(=O)OCCNc1cc(Sc2nc3ccccc3[nH]2)c2nonc2c1[N+](=O)[O-]	.	27	.	2	-3
O=C1C(Nc2ccccc2)=C(N2CCCCC2)C(=O)c2ccccc21	42	4	15	-1	83*
COc1ccc(C(=O)N/N=C(\c2ccccc2)c2ccccn2)cc1	.	50	107*	0	113*
COC(=O)N1C(=O)[C@](c2ccccc2)(C(C)C)N1C(=O)OC	35	11	3	-1	3
COc1ccc(C(=O)c2ccc(N(C)C)cc2)c2ccccc12	40	.	74*	1	.
Cc1ccc(NC(=O)c2cc(-c3ccc4c(c3)OCO4)on2)cc1C	21	12	-61	-1	2
CCN1Cc2c(/C=C/c3ccccc3)nc3ccc(OC)cc3c2N(c2cccc(Cl)c2)C1	21	107*	-66	-1	41
CCOc1cccc(-c2c(C(=O)N/N=C(\C)c3ccccn3)nnn2-c2nonc2N)c1	.	-12	90*	0	.
Cc1ccc(Nc2nc(N)nc(-c3oc4ccccc4c3C)n2)cc1	26	40	91*	1	67
Cc1ccc(S(=O)(=O)N2CCC3(CC2)OCCN3S(=O)(=O)c2c(C)cc(C)cc2C)cc1	31	0	-2	0	.
CN(C(=O)c1ccc(Cl)c([N+](=O)[O-])c1)C1(C)CCS(=O)(=O)C1 (stereo not drawn)	-33	-7	-10	0	-5
COC(=O)c1sc2nc(N3CCCCC3)c3c(c2c1N)CCCC3	7	85*	26	0	6
CC(OC(=O)CCN=C1NS(=O)(=O)c2ccccc21)C(=O)Nc1ccc(F)c(F)c1F (stereo not drawn)	13	-3	-1	0	-5
Cc1cc(N2CCN(S(=O)(=O)c3ccc(Cl)cc3)CC2)c2ccccc2n1	36	40	20	-1	81*
O=C(Nc1ccc(N2CCCCC2)cc1)c1ccc([N+](=O)[O-])o1	34	32	-214	-7	37
O=C(Cc1ccc([N+](=O)[O-])cc1)N/N=C/c1ccc([N+](=O)[O-])o1	23	-16	89*	0	97*
Cc1ccc(C(C)C)c(Oc2cnccn2)c1	5	-7	9	1	-3
COc1ccc(N/C=C2\CCc3ccccc3C2=O)cc1	-37	3	94*	0	19
Cc1noc(C)c1S(=O)(=O)N(C)C[C@H]1Oc2ccc(NC(=O)NC3CCCCC3)cc2C(=O)N([C@H](C)CO)C[C@@H]1C	10	-19	.	0	-1
Cc1ccc(NC(=O)c2ccc(NCC3CCCO3)c([N+](=O)[O-])c2)cc1Cl (stereo not drawn)	30	7	-38	8.2*	.
Cc1ccc(C(=O)N/C(=C\c2ccc(-c3ccccc3[N+](=O)[O-])o2)C(=O)NCCCN2CCOCC2)cc1	9	11	71*	-1	?
O=C(c1cc(-c2ccc(O)cc2)on1)N1CCN(c2ccccc2)CC1	-2	104*	-23	0	-1
COC(=O)c1ccccc1-c1c2ccc(=N)cc-2oc2cc(N)ccc12	45	.	.	2	99*
SMILES	Mdm2 MdmX PPI	CSC inhib	aSyn 5UTR inh	A1 inh	Beta apoptosis
CCOc1ccccc1C(=O)Nc1c[nH]c(=O)[nH]c1=O	7	.	62*	0	.
C/C(=N\NC(=O)C1COc2ccccc2O1)c1ccccn1 (stereo not drawn)	41	5	98*	1	34
Cc1ccc(C)c(OCCn2cc(C(=O)O)c3ccccc32)c1	-17	-14	13	1	-8
CCCCNC(=O)C(=O)Nc1cc2c3c(c1)CCC(=O)N3CCC2	11	-33	6	-1	0
Cc1ccc(CNC(=O)Cn2ccc3cc(S(=O)(=O)N4CCCC4)ccc32)o1	24	-12	-6	-1	-4
CCOC(=O)/C(=N/Nc1ccc(OC)cc1)N1CCCc2ccccc21	-8	75*	17	0	7
COc1ccc(-c2nsc3c(N4CCN(S(=O)(=O)c5ccccc5F)CC4)ncnc23)cc1	43	3	-69	0	5
Cc1ccnc(NC(=O)CCC(=O)N(CC(=O)NC(C)(C)C)c2ccc3c(c2)OCO3)c1	11	-5	-13	0	5
O=C(N[C@H]1C/C=C\C[C@H](CC(=O)N(CCO)Cc2ccccc2)C(=O)N[C@@H](c2ccccc2)COC1=O)OCC1c2ccccc2-c2ccccc21	9	.	.	.	.
Cc1cc(C)nc(NC(=O)/C=C/c2cccs2)c1	2	86*	-155	-6	6
COC1=C(Nc2ccc(C)cc2)C(=O)c2ccccc2C1=O	-8	2	-156	0	11
CC(C)(C)c1ccc(C(=O)Nc2sc3c(c2C(=O)O)CCC3)cc1	38	15	95*	0	8
Cc1cc(N2CCN(C)CC2)nc2ccc(NC(=O)c3ccc(Br)o3)cc12	30	12	-103	-1	18
Cc1ccccc1Cn1ccc(=NCc2ccccc2)cc1	25	0	-7	-1	103*
CCOCCCN(C(=O)c1snc(C(N)=O)c1N)C(C(=O)NCCC(C)C)c1ccc(Cl)cc1 (stereo not drawn)	-1	-9	10	0	0
O=C(NCC(c1ccco1)N1CCc2ccccc2C1)c1ccc(Cl)c([N+](=O)[O-])c1 (stereo not drawn)	13	-4	-3	0	-7
O=C(Nc1ccc2c(c1)OCO2)c1cc(-c2cccc(O)c2)on1	-69	100*	24	-2	7
COc1cc(/C=N/NC(=O)c2ccccc2O)ccc1OCC(=O)Nc1ccccc1	-29	-6	-140	0	5
CCc1n[nH]c(=S)n1/N=C/c1c(C)nn(-c2ccccc2)c1Cl	28	.	106*	0	.
O=C(COc1cccc(C(F)(F)F)c1)N1CCN(c2ccc(O)cc2)CC1	-7	78*	0	0	3
CC1CCN(c2nc(-c3cccnc3)nc3scc(-c4ccccc4)c23)CC1	17	95*	-4	1	9
O=C1C=C(Nc2ccc(F)cc2)c2ccccc2C1=O	44	112*	.	0	106*
Cc1sc(N/N=C/c2ccco2)nc1-c1ccccc1	-38	32	-21	0	4
Cc1cccc(C(=O)OCC(=O)N(CC(C)C)c2c(N)n(Cc3ccccc3)c(=O)[nH]c2=O)c1O	23	-2	15	0	-5
NC(=O)c1c(NC(=O)c2ccc([N+](=O)[O-])o2)sc2c1CCCC2	14	7	95*	0	-10
Cc1cc(C)c2nc(NNC(=O)c3cc(=O)c4ccccc4o3)sc2c1	5	79*	-12	1	4
CN(C)C(=O)CCc1ccc2c3c([nH]c2c1)[C@]1(C)[C@@H](C(=O)N2CCCCC2)C[C@H](CC(=O)NCc2cccc(C(F)(F)F)c2)C(=O)N1CC3	30	.	.	.	.
C[C@H]1COC(=O)[C@H](CC(=O)OC(C)(C)C)C/C=C\C[C@@H](CC(=O)N[C@@H](CO)Cc2ccccc2)C(=O)N1	25	-7	.	0	1
